Compound activity (PubChem)
Wnt bcat act: activators of Wnt/beta-catenin signaling | 300,000 tested, 1.2% active | AID 743398 | activation, % at 9.35 µM | Wnt/beta-catenin reporter cell assay, activator, plate reader; in the data active = activation above about 30%, passing the limit was not always enough; inconclusive = no clear call, values can overlap the other calls;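 note: 0% = neutral control wells and 100% = positive control wells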
hcDAF-12 act: H. contortus DAF-12 activation, primary screen; HEK293 hcDAF-12 lit1-tk-luc reporter, luminescence; 0% DMSO, 100% Δ7-dafachronic acid; activation, % at 6.8 µM; 370,000 tested, 1.4% active;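 active = activation above the mean of all tested compounds plus 3 SD, cut at about 5.5% in these data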;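 note: 100% = response to 3 µM Δ7-dafachronic acid high control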
esBAF inh: inhibitors of esBAF chromatin remodeling in mouse ES cells. AID 602393. reporter increase, % at 12.5 µM. 350,000 tested, 2% active. Bmi1-luciferase knock-in reporter, 24 h; 100% = twice the neutral-well signal; in the data active = activation above about 40%; inconclusive = no clear call, values can overlap the other calls;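 note: 0% = median of the plate's neutral control wells and 100% = double that signal; a rise in the Bmi1 reporter signal indicates esBAF inhibition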
hgDAF12 agonist: hgDAF-12 agonism, primary luciferase screen. HEK293 GAL4-hgDAF12 UAS-luciferase reporter, agonist luminescence; normalized to butyrate control. activation, % at 6.8 µM. 370,000 tested, 1.8% active. AID 687014;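 active = activation above a cutoff set at the mean of all screened compounds plus 3 SD, cut at about 10% in these data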;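 note: 0% = DMSO wells and 100% = sodium butyrate wells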
ssDAF12 agonist: S. stercoralis DAF-12 activation, primary screen. AID 652126. HEK293 ssDAF-12/GRIP1 lit1-tk-luc reporter, luminescence; % of 3 µM dafachronic acid response. 370,000 tested, 1% active. activation, % at 6.8 µM;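 active = activation above the mean over all tested compounds plus 3 SD, cut at about 0.9% in these data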;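 note: 0% = DMSO-only wells and 100% = 3 µM delta7-dafachronic acid wells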
DAX1 inh: blocks DAX1 repression of SF-1 activated StAR promoter. HEK293T StAR-luciferase reporter, SF-1/DAX-1 repression relief. inhibition, % at 6.8 µM. 370,000 tested, 1.1% active. AID 652010;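 active = inhibition above the mean over all tested compounds plus 3 SD, cut at about 3.6% in these data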;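 note: 0% = DAX-1 cells with DMSO and 100% = cells lacking DAX-1 with DMSO; higher inhibition means more luminescence from relief of DAX-1 repression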
DAX1 inh confirm: confirmation of human DAX1 (NR0B1) inhibitors. 2,400 tested, 87% active. inhibition, % at 6.8 µM. shares compounds with DAX1 inh. AID 652134. HEK293T StAR-promoter luciferase reporter, SF-1/DAX-1 repression;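 active = inhibition above the average of every tested compound plus 3 SD, cut at about 3.8% in these data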;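 note: 0% = DAX-1 cells with DMSO and 100% = no DAX-1 control cells with DMSO; active compounds raise luminescence by relieving repression of the StAR reporter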
Target sequence (P51843 whole entry, looked up): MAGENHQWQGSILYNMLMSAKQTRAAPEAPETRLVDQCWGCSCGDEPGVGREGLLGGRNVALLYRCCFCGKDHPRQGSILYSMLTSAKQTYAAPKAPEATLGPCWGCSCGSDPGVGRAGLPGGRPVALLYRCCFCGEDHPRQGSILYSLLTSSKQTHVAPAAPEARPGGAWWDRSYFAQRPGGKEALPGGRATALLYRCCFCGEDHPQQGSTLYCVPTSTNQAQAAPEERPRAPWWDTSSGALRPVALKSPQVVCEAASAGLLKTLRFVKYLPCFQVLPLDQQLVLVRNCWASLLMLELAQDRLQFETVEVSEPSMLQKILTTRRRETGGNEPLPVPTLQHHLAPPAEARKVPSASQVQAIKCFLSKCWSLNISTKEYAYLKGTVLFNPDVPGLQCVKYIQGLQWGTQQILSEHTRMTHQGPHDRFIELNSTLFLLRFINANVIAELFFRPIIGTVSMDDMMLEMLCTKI
SF1 AF2mut Luc: nonselective inhibitor or artifact in SF-1 mutant DAX1 counter-screen. shares compounds with DAX1 inh. HEK293 StAR-luciferase, SF-1 AF2 mutant, luminescence. inhibition, % at 6.8 µM. 2,400 tested, 78% active. AID 652136;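 active = inhibition above the mean of all tested compounds plus 3 SD, cut at about 3% in these data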;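 note: 0% = DAX-1 transfected cells with DMSO and 100% = cells without DAX-1 with DMSO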
LXRb hcDAF ctr: activates human LXR-beta, counter-screen for hcDAF-12 agonists; 3,400 tested, under 10 active; AID 743027; activation, % at 6.8 µM; HEK293 Gal4-LXR tk-luc reporter, luminescence, 24 h; normalized: DMSO 0%, positive control 100%; shares compounds with hcDAF-12 act;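 active = mean percent activation of the reporter above a cutoff set as the average over tested compounds plus their standard deviation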
hcDAF12 conf: confirmation of H. contortus DAF-12 agonists. shares compounds with hcDAF-12 act. 3,400 tested, 61% active. HEK293 hcDAF-12 lit1-tk-luc reporter, luminescence; % of Δ7-dafachronic acid response. activation, % at 6.8 µM;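 active = mean activation across triplicate tests above the threshold derived from the earlier primary screen, cut at about 5.5% in these data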;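 note: 0% = DMSO only wells and 100% = 3 µM Δ7-dafachronic acid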
hgDAF12 ag: confirmation of H. glycines DAF-12 agonists. shares compounds with hgDAF12 agonist. HEK293 GAL4-hgDAF12 luciferase reporter, agonist mode; percent of butyrate response. activation, % at 6.8 µM. 3,300 tested, 80% active;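 active = mean activation over triplicate wells above the hit cutoff derived from the earlier primary screen, cut at about 11% in these data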;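 note: 0% = DMSO low control and 100% = 2 mM sodium butyrate high control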
LXR ag 2: counter-screen for DAF-12 agonists: agonists of human LXR-beta; HEK293 Gal4-LXR luciferase reporter, 24 h; 3,300 tested, under 10 active; activation, % at 6.8 µM; shares compounds with hgDAF12 agonist;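 active = mean activation of the triplicate above a set limit carried over from the primary screen, none filed active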
The depositor's hits bear a star; ? = inconclusive; . = no result shown. Only some compounds are listed: those with a hit (about 4.2% of all), similar ones and a draw of the others.

SMILES | Wnt bcat act | hcDAF-12 act | esBAF inh | hgDAF12 agonist | ssDAF12 agonist | DAX1 inh | DAX1 inh confirm | SF1 AF2mut Luc | hgDAF12 ag | LXR ag 2 | others
CCCNC(=O)N1C[C@H](C)[C@@H](OC)CN(C)C(=O)c2cc(NC(=O)C3CCC3)ccc2OC[C@@H]1C | . | . | -1 | . | . | . | . | . | . | .
Fc1ccc(COc2ccc(-c3nnco3)cc2)c(Cl)c1 | 11 | 0 | 33 | 7 | -1 | -1 | . | . | . | .
Cc1ccc(/C=N/NC(=O)c2ccccn2)o1 | 10 | 5 | . | 9 | -1 | 3 | . | . | . | .
CCCC(=O)Nc1ccc(-c2nc3cc(C)c(C)cc3o2)cc1 | . | 5 | 19 | 13* | 1.6* | 5.5* | 14* | 8.7* | 16* | 1
CCOC(=O)c1cccc(NC(=O)/C=C/c2ccc3c(c2)OCO3)c1 | . | -3 | . | 2 | -2 | 0 | . | . | . | .
CN(C)c1ccc2c(=O)c3ccccc3oc2n1 | 1 | 7.9* | . | 13* | 0 | 7.8* | 13* | 5.9* | 22* | 1 | LXRb hcDAF ctr=1;hcDAF12 conf=8.4*
CCCNC(=O)N(C)C[C@H]1Oc2cc(-c3cncnc3)ccc2S(=O)(=O)N([C@@H](C)CO)C[C@H]1C | . | . | -4 | . | . | . | . | . | . | .
CNC(=S)Nc1ccc(-c2nc3ccc(C)cc3s2)cc1 | -1 | 7.3* | -9 | 18* | 1.8* | 5.9* | 12* | 6.2* | 24* | 1 | LXRb hcDAF ctr=2;hcDAF12 conf=8.9*
Cc1ccc(C(=O)NC2CCC(C)CC2)s1 (configuration not stated) | 62* | 4 | . | 19* | 1.0* | 14* | 15* | 6.6* | 18* | 1
CS(=O)(=O)Nc1ccc2c(c1)[C@@H]1C[C@H](CC(=O)NCc3ccccc3)O[C@H](CO)[C@@H]1O2 | . | . | 0 | . | . | . | . | . | . | .
CNC(=O)C[C@H]1CC[C@H]2[C@@H](COc3ccc(NC(=O)NC4CCCC4)cc3C(=O)N2C)O1 | . | . | 3 | . | . | . | . | . | . | .
O=C(Nc1nc2ccccc2[nH]1)c1cc2ccccc2o1 | 13 | 14* | -30 | 21* | 1 | 8.0* | 9.4* | 7.6* | 19* | 1 | LXRb hcDAF ctr=1;hcDAF12 conf=9.1*
O=C(CNC(=O)c1cccs1)Nc1ccc2c(c1)OCCO2 | 31* | 4 | -7 | 17* | 0 | 12* | 8.0* | 4.0* | 16* | 1
CC(C)CC(=O)Nc1ccc(-c2nc3ccccc3c(=O)[nH]2)cc1 | 21 | 3 | . | 16* | 0 | 5.0* | 17* | 7.6* | 21* | 1
O=C(C[C@@H]1CC[C@@H]2NC[C@H](O)COC[C@H]2O1)Nc1ccccc1 | . | . | 1 | . | . | . | . | . | . | .
COc1ccc(C(=O)NNC(=S)Nc2ccccc2)cc1 | 21 | 4 | . | 17* | 0 | 10* | 16* | 12* | 15* | 1
c1ccc(Cn2c(SCc3nc4ccccc4s3)nnc2-c2ccco2)cc1 | . | 2 | 40 | 1 | 0 | -1 | . | . | . | .
O=C(Nc1cccc(C(=O)Nc2ccccc2C(=O)O)c1)c1cccc(Cl)c1 | 1 | -1 | . | 1 | -1 | 1 | . | . | . | .
CC(=O)N(C)C[C@H]1Oc2ncc(-c3ccc(C(=O)N(C)C)cc3)cc2C(=O)N([C@@H](C)CO)C[C@@H]1C | . | . | 0 | . | . | . | . | . | . | .
Cc1nc(N)sc1-c1csc(Nc2ncccn2)n1 | 26 | 4 | . | 16* | 0 | 5.4* | 8.4* | 4.8* | 13* | 0
COc1cccc(CCNC(=O)c2cc(COc3ccc(C)c(C)c3)on2)c1OC | 3 | 4 | ? | 14* | 0 | 4.6* | 7.8* | 3.4* | 16* | 1
Cc1ccnc(NC(=O)c2ccc3c(c2)OCO3)c1 | 15 | 6.3* | -31 | 18* | -1 | 4.9* | 7.0* | 3.7* | 11* | 1
CC(C)(C)C(c1nc2ccccc2[nH]1)n1c(-c2cccc(S(C)(=O)=O)c2)nc2ccccc21 (configuration not stated) | 30 | 3 | . | 16* | 0 | 16* | 7.7* | 9.5* | 12* | 0
CCC(=O)N(C)C[C@@H]1Oc2cc(-c3ccccc3C)ccc2S(=O)(=O)N([C@@H](C)CO)C[C@@H]1C | . | . | 2 | . | . | . | . | . | . | .
O=C(NC(=S)NC1CCN(Cc2ccccc2)CC1)c1ccc(F)cc1 | 1 | -3 | 1 | -2 | -1 | 0 | . | . | . | .
SMILES | Wnt bcat act | hcDAF-12 act | esBAF inh | hgDAF12 agonist | ssDAF12 agonist | DAX1 inh | DAX1 inh confirm | SF1 AF2mut Luc | hgDAF12 ag | LXR ag 2 | others
COCCOCCn1c(/C=C/c2ccccc2)nc2ccccc21 | 12 | 3 | . | 13* | 0 | 6.2* | 14* | 6.8* | 15* | 1
CCCC#Cc1cnc2c(c1)C(=O)N([C@@H](C)CO)C[C@H](C)[C@H](CN(C)Cc1ccncc1)O2 | . | . | -1 | . | . | . | . | . | . | .
COc1ccc(S(=O)(=O)N(C)C[C@@H]2Oc3c(NC(=O)Nc4ccc(F)cc4)cccc3C(=O)N([C@@H](C)CO)C[C@@H]2C)cc1 | . | . | 2 | . | . | . | . | . | . | .
O=C(/C=C/c1ccccc1Cl)Nc1cccc(O)c1 | 54* | 10* | . | 24* | 0 | 5.8* | 17* | 11* | 20* | 1 | LXRb hcDAF ctr=2;hcDAF12 conf=6.5*
CN1CCN(C(=O)C[C@H]2CC[C@@H]3[C@H](COC[C@H](O)CN3S(=O)(=O)c3cccc(F)c3)O2)CC1 | . | . | -3 | . | . | . | . | . | . | .
CCCN1C[C@@H](C)[C@@H](OC)CN(C)C(=O)c2ccc(NC(=O)C3CCC3)cc2OC[C@H]1C | . | . | -1 | . | . | . | . | . | . | .
O=C(O)c1cccc(N/N=C/c2ccc(-c3ccccc3)cc2)c1 | 5 | 4 | . | 16* | 0 | 4.7* | 22* | 10* | 27* | 1
